# This is one part of a sample in which hits are shown more often than they occur.
# nsP2pro primary: CHIKV nsP2 protease inhibition, primary qHTS. FRET peptide cleavage, nsP2pro, fluorescence 1 h. Potency, µM (titrated, usually from 24.9 µM), for inactives: at the highest dose activity change, negative = inhibition, hits mostly inhibitors. actives 1.1% (n = 31,000); calls by dose curve; also: nearly all actives have a fitted effect of over 60% in size
#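 FRET cleavage of 2.5 uM peptide 2 by 150 nM CHIKV protease domain at pH 8.0 (Tris, Tween 20). Compounds at 7 concentrations (up to 25 uM) preincubated 15 min. Fluorescence read after 1 h at room temperature.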
# Active calls of the source: *; i = inactive; ! = not active in a repeat; [ ] = dose if it differs, or a comment. % is scaled to controls: 0 for no effect and ±100 for the full control effect; potency is read from the fitted curve at half-maximal effect.
SMILES,nsP2pro primary
O=S(=O)(Nc1nccs1)c1ccc(NCc2ccc(Br)cc2O)cc1,-16%
O[C@@H]1CO[C@H]2[C@@H]1OC[C@@H]2n1nnnc1SCc1ccco1,11µM*
COC(=O)OCOc1c2n(ccc1=O)N([C@@H]1c3ccccc3SCc3c1ccc(F)c3F)[C@@H]1COCCN1C2=O,-6%
CCc1ccc(NS(=O)(=O)c2[nH]ncc2C(=O)OC)cc1,10µM*
O=C1Nc2ccccc2CN(CC2CC2)C12CCNC2 (stereo not drawn),-7%[39.2 µM]
COc1ccc(C(=O)Nc2ccc(-c3nc4ccccc4[nH]3)cc2)cc1Br,-14%
Cc1cccc(C(=O)N2C[C@H]3OC(=O)N(CCCN4CCOCC4)[C@H]3C2)c1,2%
CCOC(=O)N1CCc2c(sc(NCc3cccs3)c2C(=O)Nc2cc(OC)ccc2OC)C1,11µM*
COc1ccc(F)cc1-c1ccc(CN2CCC(NC(=O)c3ccc(Cl)cc3)C2)cc1 (stereo not drawn),i
CCc1cccc(CC)c1OCc1cc(C2Nc3ccccc3C(=O)N2Cc2ccco2)ccc1OC (stereo not drawn),4%
CCn1nc(C(=O)N2C[C@@H](CN3CCN(C)CC3)[C@@H](CO)C2)cc1C,3%
O=C1CCN(Cc2cccc(F)c2)CCCOCCN1,0%
CN1CC2(CCN(Cc3ccc(-c4ccc(Cl)cc4)o3)C2)OC1=O (stereo not drawn),13µM*
CC(=C(CCOC(=O)C(C)C)SSC(CCOC(=O)C(C)C)=C(C)N(C=O)Cc1cnc(C)nc1N)N(C=O)Cc1cnc(C)nc1N,11µM*
Fc1cnc(-c2ccccc2C(F)F)nc1NCc1ccc(-c2ccn[nH]2)cc1,i
c1cncc(-c2ccc3ncnc(NCc4cccs4)c3c2)c1,i
COc1ccc(Cl)c(Nc2ncnc3cc(OCC4CCN(C)CC4)c(OC)cc23)c1,0%
O=C(NC1CCCCC1)C1(CCO)CC12CCN(c1ncccn1)CC2 (stereo not drawn),5%
O=C(NCc1nnc(-c2cc3ccccc3[nH]2)s1)c1ccccc1,-1%
Nc1cccc(C(OCCN2CCCCC2)c2cc3nccc(C(=O)O)c3s2)c1 (stereo not drawn),-7%
Brc1cnc2nc(SCc3cccnc3)[nH]c2c1,3%
COC(=O)C1=C(C)NC(C)=C(C(=O)OCC(C)=O)C1c1ccccc1[N+](=O)[O-] (stereo not drawn),12µM*
COc1ccc(-c2ccc3nc(-c4ccc(F)c(F)c4)oc3c2)c(OC)c1OC,-1%
C[C@@H]1O[C@@H](O[C@H]2[C@@H]3C=CO[C@@H](O[C@@H]4O[C@H](CO)[C@@H](O)[C@H](O)[C@H]4O)[C@@H]3[C@@]3(CO)O[C@@H]23)[C@H](OC(=O)/C=C/c2ccccc2)[C@H](O)[C@H]1O,23%[10 µM]
CC(C)=CCCC1(C)C=Cc2c(c(C)cc3c2[nH]c2ccccc23)O1 (stereo not drawn),0%
SMILES,nsP2pro primary
COC(=O)N[C@H](C(=O)N1CC2(CC2)C[C@H]1c1ncc(-c2ccc3c(c2)C(F)(F)c2cc(-c4ccc5nc([C@@H]6[C@H]7CC[C@H](C7)N6C(=O)[C@@H](NC(=O)OC)C(C)C)[nH]c5c4)ccc2-3)[nH]1)C(C)C,4%
CCOC(=O)c1cccc(-n2cnc(/C=C3\NC(=O)N(CC(=O)O)C3=O)c2)c1,5%
CCc1cc(C(=O)Nc2sc(C)c(CC)c2C#N)no1,11µM*
COc1ccc(Nc2ccc3c(n2)CN(Cc2ccccc2C)C(=O)CO3)cc1,4.5µM*
CCCSc1oc(-c2cccs2)nc1S(=O)(=O)c1ccc(C)cc1,-23%
CC1COC2=C1C(=O)C(=O)c1c2ccc2c1CCCC2(C)C (stereo not drawn),11µM*
COC(=O)c1c(-c2cccs2)csc1NC(=O)c1ccc(OC)c(OC)c1,13µM*
CC(C)N1CCN(C(=O)CC2=C3CCCCC3NC2=O)CC1 (stereo not drawn),4%
N#Cc1cnc(NS(=O)(=O)c2ccc(NC(=O)Cc3ccc(F)c(Cl)c3)cc2)s1,i
CCOc1ccc(NC(=O)CN2CCN(S(=O)(=O)c3ccc(OC)cc3)CC2)cc1,-29%
COCC1CCCN(C(=O)c2cc(Cn3c(C)nc4ccccc43)[nH]n2)C1 (stereo not drawn),2%
CCOc1cc(C)c(C(C)C)cc1S(=O)(=O)n1ccnc1CC,-19%
COc1ccc(Br)c(C(=O)Nc2cc3c(cc2N2CCCC2)n(C)c(=O)c(=O)n3C)c1,-33%
c1coc(-c2nnc([C@H]3CCN(Cc4c[nH]c5ccccc45)C3)o2)c1,3%[39.2 µM]
CC(=O)O[C@@H]1C[C@@]23C[C@@]24CC[C@H](OC2OC[C@@H](O)[C@H](O)[C@H]2O)C(C)(C)[C@@H]4CC[C@H]3[C@]2(C)CC3OC4(C[C@@H](C)C3[C@@]12C)OCC1(C)OC14 (stereo partly drawn),7%[10 µM]
Fc1ccc(-c2noc(CCCCSc3nnc(-c4cccc5ccccc45)o3)n2)cc1,-5%
CC(=O)O[C@@H]1[C@H]2CC[C@H]3[C@@](C)(O)[C@@H]4C[C@H](O)C(C)(C)[C@@]4(O)[C@H](O)C[C@@]13C[C@@]2(C)O,-11%[10 µM]
COc1ccc(CCC(=O)N2CCCC(n3cc(-c4nc(-c5ccccc5)no4)nn3)C2)cc1 (stereo not drawn),4%
CC1=C(C(=O)O)/C(=C\CO[C@@H]2O[C@H](CO)[C@@H](O)[C@H](O)[C@H]2O)C(OC(=O)/C=C\c2ccc(O)cc2)C1 (stereo partly drawn),0.024µM*
CN(C)C/C=C/C(=O)Nc1cccc(C(OCCN2CCCCC2)c2cc3nccc(C(=O)O)c3s2)c1 (stereo not drawn),-1%
c1ccc2[nH]c(-c3ccc(NCc4ccc5c(c4)OCCO5)cc3)nc2c1,-8%
O[C@@H]1C[C@@H](c2nnc3n2CCN(C2CCCCC2)C3)N(Cc2cccnc2)C1,-22%
CC(C)C[C@H](NC(=O)CNC(=O)c1cc(Cl)ccc1Cl)B1OC(=O)C(CC(=O)O)(CC(=O)O)O1,-13%
C[C@H]1O[C@@H](O[C@H]2CC[C@@]3(C)C(CC[C@]4(C)[C@@H]3C=CC3=C5CC(C)(C)CC[C@]5(CO)[C@H](O)C[C@@]34C)[C@]2(C)CO)[C@H](O)[C@@H](O[C@@H]2O[C@H](CO)[C@@H](O)[C@H](O)[C@@H]2O)[C@H]1O (stereo partly drawn),0%
O=C(c1cc(F)ccc1Cl)N1CCCC1c1nncn1Cc1ccncc1 (stereo not drawn),-8%
SMILES,nsP2pro primary
CC(C)c1cccc(C(C)C)c1O,-5%
Cc1cc(NC(=O)c2cccc(NC(=O)/C=C/CN(C)C)c2)ccc1Nc1nccc(-c2cccnc2)n1,215%
CC(C)(C)OC(=O)N1CCC(c2c(C(=O)NCCN3CCc4ccccc4C3)cnn2-c2ccc(F)cc2F)CC1,-3%
CCN1CCOC(=O)C1CC(=O)Nc1ccccc1C(F)(F)F (stereo not drawn),11µM*
Cc1cnc(-c2ccccc2CO)nc1NCC1CCN(c2cccnc2)CC1,i
FC(F)(F)c1ccccc1-c1cc(C(F)(F)F)c2nc(C3=NOC4(CCCCC4)C3)[nH]c2c1,-8%
CCC(C(=O)O)[C@H]1CC[C@H](C)[C@H]([C@@H](C)[C@H](O)[C@H](C)C(=O)[C@H](CC)[C@H]2OC3(C=C[C@@H](O)[C@]4(CC[C@@](C)([C@H]5CC[C@](O)(CC)[C@H](C)O5)O4)O3)[C@H](C)C[C@@H]2C)O1 (stereo partly drawn),-4%
CCc1nc2c(cnn2-c2ccc(C)cc2)c(=O)n1Cc1ccccc1,-19%
OCC1OC(c2ccc(Cl)c(Cc3ccc(OC4CCOC4)cc3)c2)C(O)C(O)C1O (stereo not drawn),-3%
CCOC(=O)COc1ccc2c(c1)C[C@@H](NC[C@H](O)c1cccc(Cl)c1)CC2,4%
Cc1ccnc(NC(=S)NCCN(C)c2cccc(C(F)(F)F)c2)c1,-1%
CCOC(=O)[C@H]1O[C@H]1C(=O)N[C@@H](CC(C)C)C(=O)NCCC(C)C,7.1µM*
CC(=O)Nc1nc(C)c(S(=O)(=O)Nc2ccc(C(O)(C(F)(F)F)C(F)(F)F)cc2)s1,-21%
CC(C)c1ccccc1-c1ncc(F)c(NCC2CCN(c3cnccn3)C2)n1 (stereo not drawn),2%
O=C(NCc1ccnc2[nH]ccc12)c1ccc(Cl)cc1,14µM*
CCCN1CC2ON=C(C(=O)O)C2C1 (stereo not drawn),13µM*
Cc1ccc(OCC(=O)N2CCN(CCc3ccncc3)CC2)cc1,-27%
Cc1ccc(CN(C)c2ncnc3ccc(-c4ccc(CO)o4)cc23)o1,-26%
NNc1ccc(NC(=O)c2cccs2)cn1,i
